Laboratory results from PubChem BioAssay AID1159580 (chemical genetic matrix, 2015).
“And” between values parts separate entries of the source, which are not always exact repeats. Equal values may be shown once. The campaign covered roughly 5,500 compounds. About 2,000 (36%) were called active. Inconclusive results (about 18%) are left out. No stated cut-off is given here; in the data, active means normalized growth mostly below about 0.91 (no sharp cut-off); inconclusive means no clear call, values can overlap the other calls; inactive means mostly above about 0.92. This is one part of the list.

Assay: chemical genetic growth profiling, strain panel (AID 1159580);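 further: tested at 20 µM; growth read once vehicle control cultures reached saturation at 30 °C; 1 = growth at the plate median or of vehicle wells; lower values mean less growth of the strain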
Conditions: S. cerevisiae deletion strains, growth OD

Measured: normalized growth

CC(C)(O)[C@@H]1[C@H]2OC(=O)[C@@H]1[C@]1(O)C[C@H]3O[C@]34C(=O)O[C@H]2[C@]14C
inactive: locus YAL013W, strain DEP1, hits give low values 1 | locus YAL021C, strain ccr4, hits give low values 1.01 | locus YAL026C, strain drs2, hits give low values 1.01 | locus YAL030W, strain snc1, hits give low values 1 | locus YBL061C, strain skt5, hits give low values 1 | locus YBR009C, strain hhf1, hits give low values 0.998 | locus YBR021W, strain FUR4, hits give low values 1 | locus YBR023C, strain chs3, hits give low values 1.01 | locus YBR171W, strain sec66, hits give low values 0.99 | locus YBR229C, strain ROT2, hits give low values 1 | locus YBR231C, strain swc5, hits give low values 0.991 | locus YBR279W, strain paf1, hits give low values 1.01 | locus YCL011C, strain gbp2, hits give low values 1.01 | locus YCL016C, strain dcc1, hits give low values 1.01 | locus YCL029C, strain bik1, hits give low values 1.01 | locus YCL061C, strain MRC1, hits give low values 1 | locus YCL069W, strain vba3, hits give low values 1.01 | locus YCR088W, strain abp1, hits give low values 1 | locus YDL005C, strain med2, hits give low values 0.988 | locus YDL035C, strain GPR1, hits give low values 1 | locus YDL040C, strain nat1, hits give low values 1 | locus YDL074C, strain BRE1, hits give low values 1.02 | locus YDL101C, strain DUN1, hits give low values 1.01 | locus YDL134C, strain PPH21, hits give low values 1 | locus YDL185W, strain tfp1, hits give low values 1.01 | locus YDL192W, strain arf1, hits give low values 1.02 | locus YDR001C, strain nth1, hits give low values 1.01 | locus YDR069C, strain doa4, hits give low values 1.01 | locus YDR101C, strain arx1, hits give low values 1 | locus YDR137W, strain rgp1, hits give low values 1 | locus YDR150W, strain NUM1, hits give low values 1 | locus YDR159W, strain sac3, hits give low values 0.993 | locus YDR162C, strain NBP2, hits give low values 1.01 | locus YDR195W, strain ref2 0.988 | locus YDR297W, strain sur2, hits give low values 0.993 | locus YDR318W, strain mcm21, hits give low values 1.01 | locus YDR334W, strain swr1, hits give low values 1.02 | locus YDR335W, strain msn5, hits give low values 1 | locus YDR388W, hits give low values 1.02 | locus YDR392W, strain spt3, hits give low values 0.939 | locus YDR502C, strain sam2, hits give low values 1.03 | locus YEL003W, strain gim4, hits give low values 1 | locus YEL037C, strain rad23, hits give low values 1.02 | locus YEL061C, strain CIN8 (second series), hits give low values 1.01 | locus YEL061C, strain CIN8, hits give low values 1 | locus YER015W, strain faa2, hits give low values 1.01 | locus YER016W, strain bim1, hits give low values 0.997 | locus YER110C, hits give low values 1.02 | locus YER111C, strain swi4, hits give low values 1 | locus YER155C, strain BEM2 (second series), hits give low values 1.01 | locus YER155C, strain BEM2, hits give low values 1 | locus YER167W, strain BCK2, hits give low values 1 | locus YFR010W, strain ubp6, hits give low values 1.01 | locus YGL078C, strain dbp3, hits give low values 1.01 | locus YGL086W, strain mad1, hits give low values 1.02 | locus YGL167C, strain pmr1, hits give low values 1 | locus YGL173C, strain kem1, hits give low values 1 | locus YGL227W, strain vid30, hits give low values 0.993 | locus YGL240W, strain doc1, hits give low values 1 | locus YGL248W, strain PDE1, hits give low values 1.01 | locus YGL253W, strain hxk2, hits give low values 1.01 | locus YGR078C, strain PAC10, hits give low values 1 | locus YGR135W, strain pre9, hits give low values 1 | locus YGR252W, strain gcn5, hits give low values 0.994 | locus YHR013C, strain ard1, hits give low values 0.988 | locus YHR027C, strain rpn1, hits give low values 1.01 | locus YHR030C, strain SLT2, hits give low values 1.01 and 1.03 | locus YHR079C, strain IRE1 (second series), hits give low values 1.01 | locus YHR079C, strain IRE1, hits give low values 1.03 | locus YHR094C, strain hxt1, hits give low values 1.01 | locus YHR129C, strain ARP1, hits give low values 1 | locus YHR142W, strain chs7, hits give low values 1.01 | locus YHR200W, strain rpn10, hits give low values 1.03 | locus YIL066C, strain RNR3, hits give low values 1.01 | locus YIL073C, strain SPO22, hits give low values 1.06 | locus YIL125W, strain kgd1, hits give low values 1.01 | locus YIR030C, strain dcg1, hits give low values 1.02 | locus YJL092W, strain hpr5, hits give low values 1 | locus YJL095W, strain BCK1 (second series), hits give low values 1 | locus YJL095W, strain BCK1, hits give low values 0.997 and 1.04 | locus YJL115W, strain asf1, hits give low values 1.01 | locus YJL129C, strain trk1, hits give low values 1 | locus YJL134W, strain LCB3, hits give low values 1.01 | locus YJL154C, strain vps35, hits give low values 1.01 | locus YJL164C, strain tpk1, hits give low values 0.999 | locus YJL166W, strain qcr8, hits give low values 1 | locus YJL168C, strain set2, hits give low values 1.01 | locus YJL187C, strain SWE1 (second series), hits give low values 1.01 | locus YJL187C, strain SWE1, hits give low values 1.01 | locus YJR043C, strain POL32, hits give low values 1.01 | locus YJR066W, strain TOR1, hits give low values 0.965 | locus YJR075W, strain HOC1, hits give low values 1.01 | locus YKL009W, strain mrt4, hits give low values 1.02 | locus YKL068W, hits give low values 1 | locus YKL085W, strain MDH1 (second series), hits give low values 1 | locus YKL085W, strain MDH1, hits give low values 1 | locus YKL160W, strain elf1, hits give low values 0.998 | locus YKL190W, strain CNB1, hits give low values 1.01 | locus YKR001C, strain vps1, hits give low values 1.05 | locus YKR026C, strain gcn3, hits give low values 1.01 | locus YKR091W, strain srl3, hits give low values 1 | locus YLL001W, strain dnm1, hits give low values 0.996 | locus YLL026W, hits give low values 0.999 | locus YLL041C, strain sdh2, hits give low values 1.01 | locus YLR027C, strain aat2, hits give low values 1.03 | locus YLR039C, strain RIC1, hits give low values 0.995 | locus YLR058C, strain SHM2, hits give low values 1 | locus YLR102C, strain apc9, hits give low values 1.01 | locus YLR113W, strain HOG1, hits give low values 0.982 | locus YLR221C, strain rsa3, hits give low values 0.999 | locus YLR258W, strain gsy2, hits give low values 0.997 | locus YLR262C, strain YPT6 (second series), hits give low values 0.991 | locus YLR262C, strain YPT6, hits give low values 1.02 | locus YLR268W, strain sec22, hits give low values 1.02 | locus YLR320W, strain mms22, hits give low values 1 | locus YLR330W, strain CHS5, hits give low values 1.01 | locus YLR342W, strain FKS1 (second series), hits give low values 1.02 | locus YLR342W, strain FKS1, hits give low values 1.01 | locus YLR357W, strain rsc2, hits give low values 1.02 | locus YLR370C, strain arc18, hits give low values 1 | locus YLR371W, strain rom2, hits give low values 1.02 | locus YLR384C, strain iki3, hits give low values 0.994 | locus YLR418C, strain cdc73, hits give low values 0.997 | locus YML016C, strain PPZ1, hits give low values 1.01 | locus YML032C, strain rad52, hits give low values 1.02 | locus YML120C, strain ndi1, hits give low values 1.01 | locus YML124C, strain tub3, hits give low values 1 | locus YMR058W, strain fet3, hits give low values 1.01 | locus YMR078C, strain ctf18, hits give low values 1.01 | locus YMR125W, strain sto1, hits give low values 1.01 | locus YMR129W, hits give low values 1 | locus YMR205C, strain PFK2, hits give low values 0.988 | locus YMR223W, strain ubp8, hits give low values 1.01 | locus YMR231W, strain pep5, hits give low values 1 | locus YMR263W, strain SAP30, hits give low values 1.01 | locus YMR307W, strain GAS1, hits give low values 1.03 | locus YNL067W, strain RPL9B, hits give low values 1 | locus YNL071W, strain lat1, hits give low values 1.01 | locus YNL128W, strain TEP1, hits give low values 1.03 | locus YNL153C, strain GIM3, hits give low values 1 | locus YNL183C, strain NPR1, hits give low values 0.987 | locus YNL209W, strain ssb2, hits give low values 1.01 | locus YNL233W, strain BNI4, hits give low values 0.996 | locus YNL248C, strain rpa49, hits give low values 0.958 | locus YNL250W, strain rad50, hits give low values 1 | locus YNL271C, strain bni1, hits give low values 1.01 | locus YNL298W, strain CLA4, hits give low values 1.02 | locus YNL307C, strain MCK1, hits give low values 1.03 | locus YNL322C, strain KRE1 (second series), hits give low values 0.998 | locus YNL322C, strain KRE1, hits give low values 1 | locus YNR049C, strain mso1, hits give low values 1.01 | locus YNR052C, strain pop2, hits give low values 1.01 | locus YOL006C, strain TOP1, hits give low values 1.02 | locus YOL012C, strain htz1 1.37 | locus YOL147C, strain pex11, hits give low values 1.01 | locus YOR001W, strain rrp6, hits give low values 1.02 | locus YOR061W, strain CKA2, hits give low values 1.02 | locus YOR069W, strain VPS5, hits give low values 1.01 | locus YOR070C, strain gyp1, hits give low values 1.02 | locus YOR080W, strain dia2, hits give low values 0.992 | locus YOR083W, strain WHI5, hits give low values 0.988 | locus YOR106W, strain vam3, hits give low values 1.01 | locus YOR136W, strain idh2, hits give low values 1.01 | locus YOR144C, strain elg1, hits give low values 1.02 | locus YOR184W, strain ser1, hits give low values 1.02 | locus YOR231W, strain MKK1, hits give low values 1.02 | locus YOR265W, strain rbl2, hits give low values 1.01 | locus YOR270C, strain vph1, hits give low values 1.02 | locus YOR290C, strain snf2, hits give low values 0.982 | locus YOR316C, strain cot1, hits give low values 1.01 | locus YPL051W, strain arl3, hits give low values 1.04 | locus YPL055C, strain LGE1, hits give low values 1.01 | locus YPL078C, strain atp4, hits give low values 1.01 | locus YPL106C, strain sse1, hits give low values 0.987 | locus YPL240C, strain hsp82, hits give low values 0.997 | locus YPL241C, strain CIN2, hits give low values 1.01 | locus YPL256C, strain CLN2, hits give low values 1.02 | locus YPR119W, strain clb2, hits give low values 1.01 | locus YPR141C, strain kar3, hits give low values 1 | locus YPR163C, strain tif3, hits give low values 1.03 | locus YPR167C, strain met16, hits give low values 1.01 | strain wtn01, hits give low values 1.03
